We go through seven molecules from PubChem BioAssay (Tox21).

A short description of experiment [1]: Nuclear factor erythroid 2-related factor 2/antioxidant responsive element (Nrf2/ARE) small molecule agonists: luciferase reporter gene qHTS assay in human keratinocytes (AID 1919969). Further: nearly all actives have a fitted effect of over 35% in size.
Experiment [2] addresses Gonadotropin-releasing hormone receptor (Homo sapiens) (UniProt P30968). In words: Human gonadotropin-releasing hormone receptor (GnRHR) small molecule agonists, calcium flux assay in GnRHR-HEK293 cells (AID 1920063). Further: nearly all actives have a fitted effect of over 35% in size. The method in brief:
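Agonist mode: compounds at 15 concentrations, in triplicate, went onto calcium dye-loaded GnRHR-HEK293 cells. Intracellular calcium was then followed as 480/540 nm fluorescence at 1 s intervals over 3 min.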
Background: Calcium assays in cells follow changes in intracellular calcium, usually with a dye or a luminescent sensor.

The target of experiment [3] is KiSS-1 receptor (Homo sapiens) (UniProt Q969F8). Kind of experiment: Human kisspeptin (KISS1R) small molecule agonists, calcium flux assay in KISS1R-HEK293 cells (AID 1920064; active means well fitted activation curve with a large enough effect in the repeat runs). The method in brief:
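Agonist mode: intracellular calcium rise tracked at 1 s intervals over 3 min (480/540 nm) immediately after compound addition to dye-loaded KISS1R-HEK293 stable cells. Each compound tested at 15 concentrations in triplicate.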

A short description of experiment [4]: G protein-coupled receptor (GPCR) small molecule agonists, calcium flux assay: HEK293 wild type cell line counter screen (AID 1920065). The method in brief: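 Calcium flux counter screen: compound added in agonist mode at 15 concentrations in triplicate to dye-loaded parental HEK293 cells. Fluorescence (480/540) read kinetically for 3 min; ATP served as positive control.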

The nature of experiment [5]: p53 small molecule agonists, cell-based qHTS assay with human liver microsomes (AID 1963577). The method in brief: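 p53RE-bla reporter cells were pre-incubated 5 h at 37 C, then treated with compounds plus human liver microsomes (0.5 mg/mL final) and NADPH (0.5 mg/mL final) for 16 h at 37 C. Beta-lactamase activity was read by LiveBLAzer fluorescence after 2 h at room temperature.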
On the technique in general: qHTS replaces the single test concentration by a dilution series.

A short description of experiment [6]: p53 small molecule agonists, cell-based qHTS assay with rat liver microsomes (AID 1963578). The method in brief:
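p53RE-bla cells were exposed to compounds together with rat liver microsomes (0.5 mg/mL final) and NADPH (0.5 mg/mL final) for 16 h at 37 C, then read by LiveBLAzer beta-lactamase fluorescence after 2 h at room temperature.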

Experiment [7] in a line: p53 small molecule agonists, cell-based qHTS assay with human liver microsomes: qHTS cell viability counter screen (AID 1963579). Further: nearly all actives have a fitted effect of over 45% in size. The method in brief:
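p53RE-bla cells (4,000/well) were pre-incubated 5 h at 37 C, then given compounds in DMSO plus human liver microsomes (0.5 mg/mL final) and NADPH (0.5 mg/mL final) for 16 h at 37 C. Viability was read by CellTiter-Glo luminescence.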

The nature of experiment [8]: p53 small molecule agonists, cell-based qHTS assay with rat liver microsomes: qHTS cell viability counter screen (AID 1963580). Further: nearly all actives have a fitted effect of over 45% in size. The method in brief:
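Cytotoxicity counter screen: intracellular ATP measured by CellTiter-Glo luminescence in the same wells as the beta-lactamase reporter read, on HCT-116 p53RE-bla cells exposed 16 h at 37 C to compounds with rat liver microsomes and NADPH, each 0.5 mg/mL final.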

The nature of experiment [9]: p53 small molecule agonists, cell-based qHTS assay: qHTS cell viability counter screen (AID 1963581). Further: nearly all actives have a fitted effect of over 45% in size. The method in brief: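 Counter screen read by CellTiter-Glo luminescence (ATP content, 30 min at room temperature), run in the same wells as the beta-lactamase reporter read. HCT-116 p53RE-bla cells saw compounds for 16 h at 37 C.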
A short description of experiment [10]: p53 small molecule agonists, cell-based qHTS assay (AID 1963582; active means well fitted activation curve with a large enough effect in the signal ratio in the repeat runs, not every such curve was filed as active; the % refers to the signal ratio). The method in brief:
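Read-out is beta-lactamase FRET fluorescence after 2 h at room temperature with LiveBLAzer B/G substrate. p53 response element-bla cells were treated 16 h at 37 C with compounds in DMSO, added 5 h after seeding.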

Experiment [11] in a line: cAMP Responsive Elements (CRE) small molecule agonists, cell-based qHTS assay (AID 1963590). The method in brief:
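Agonist mode: compound added to CRE-bla HEK 293T cells (2,000/well, 18 h after plating) for 3 h at 37 C/5% CO2. Reporter activity detected via FRET beta-lactamase substrate, 2 h room-temperature loading.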

Experiment [12] is described as follows: cAMP Responsive Elements (CRE) small molecule antagonists, cell-based qHTS assay (AID 1963591; active means well fitted inhibition curve with a large enough effect in the signal ratio in the repeat runs, not every such curve was filed as active; the % refers to the signal ratio; further: potency means the concentration at half of the fitted maximal effect). The method in brief: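 Antagonist mode: compounds are added alongside the adenylyl cyclase activator NKH477 (0.25 uM final) to CRE-bla HEK293T cells for 3 h. LiveBLAzer FRET substrate, 2 h at room temperature, reports bla expression.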
Experiment [13] deals with Beta-2 adrenergic receptor (Homo sapiens) (UniProt P07550). In words: Adrenergic beta2 receptor (ADRB2) small molecule antagonists, cell-based qHTS assay (AID 1963592). Further: series mostly up to about 92 µM; nearly all actives have a fitted effect of over 50% in size. The method in brief: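 Assay format: CHO-ADRB2 cells, 18-20hr seeding at 37C/5% CO2, then compound plus 1nM isoproterenol agonist mix for 0.5hr RT. Homogeneous time-resolved fluorescence cAMP detection after 1hr, expressed as 665/615 nm ratio.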

Experiment [14] addresses D(2) dopamine receptor (Homo sapiens) (UniProt P14416). In words: Dopamine D2 receptor (DRD2) small molecule agonists, cell-based qHTS assay (AID 1963594). Further: nearly all actives have a fitted effect of over 35% in size. The method in brief:
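HEK293 cells stably expressing human DRD2, pre-treated with PDE inhibitor Ro20-1724 (0.1 mM final) and compound 10 min at room temperature, then stimulated with NKH477 (200nM […]) for 30 min. cAMP read by HTRF (665/620 nm).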

For experiment [15] the target is unchanged. In words: Dopamine D2 receptor (DRD2) small molecule antagonists, cell-based qHTS assay (AID 1963595; active means well fitted inhibition curve with a large enough effect in the signal ratio in the repeat runs, with a control signal flat; the % refers to the signal ratio). The method in brief:
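HTRF cAMP read-out at 665 and 620 nm emission (340 nm excitation). Antagonist mode: compounds were tested against 12 nM quinpirole in DRD2-HEK293 cells, with 200 nM NKH477 raising cAMP and 0.1 mM Ro20-1724 blocking its breakdown.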

For experiment [16], the target named is 5-hydroxytryptamine receptor 2A (Homo sapiens) (UniProt P28223). Kind of experiment: 5-hydroxytryptamine receptor 2A (HTR2A) small molecule antagonists, cell-based qHTS assay (AID 1963586). Further: nearly all actives have a fitted effect of over 45% in size. The method in brief:
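CHO cells stably expressing human HTR2A were plated for 18 h at 37 C, then loaded with calcium dye for 1 h. Compounds were preincubated 5 min at room temperature before DOI (4 nM solution) was added. Kinetic fluorescence was read for 3 min.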

For experiment [17] the target is unchanged. In words: 5-hydroxytryptamine receptor 2A (HTR2A) small molecule agonists, cell-based qHTS assay (AID 1963587). Further: nearly all actives have a fitted effect of over 30% in size. The method in brief: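 CHO cells stably expressing human HTR2A, plated 18 h, loaded with calcium dye 1 h at 37 C. Agonist mode: compounds added and intracellular calcium fluorescence recorded kinetically for 2 min at 1 sec intervals.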
The target in experiment [18] is Muscarinic acetylcholine receptor M1 (Homo sapiens) (UniProt P11229). In words: Cholinergic receptor muscarinic 1 (CHRM1) small molecule antagonists, cell-based qHTS assay (AID 1963588). Further: nearly all actives have a fitted effect of over 40% in size. Further: potency means the concentration at half of the fitted maximal effect. The method in brief: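 Compounds were tested at 15 concentrations in three independent runs. Dye-loaded CHRM1-CHO cells were exposed 5 min at room temperature before stimulation by acetylcholine added at 50nM. Intracellular calcium was read kinetically on FDSS for 3 min.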

Experiment [19] has the same target. Kind of experiment: Cholinergic receptor muscarinic 1 (CHRM1) small molecule agonists, cell-based qHTS assay (AID 1963589). Further: nearly all actives have a fitted effect of over 35% in size. The method in brief:
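Agonist-mode calcium-flux screen: compounds at 15 concentrations, three independent runs, were pin-transferred onto dye-loaded human CHRM1-CHO cells. Fluorescence was then recorded kinetically every second over minutes.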

The target in experiment [20] is Beta-2 adrenergic receptor (Homo sapiens) (UniProt P07550). Kind of experiment: Adrenergic beta2 receptor (ADRB2) small molecule agonists, cell-based qHTS assay (AID 1963593).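 Further: CHO cells stably overexpressing human ADRB2.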 The method in brief: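 CHO cells stably over-expressing ADRB2 were plated overnight at 37C, then dosed with compounds plus a stimulation mix containing 100uM IBMX and 25uM Ro-20-1724 for 0.5hr at room temperature. cAMP was measured by HTRF competition, 1hr.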

“And” between values parts separate entries of the source, which are not always exact repeats. Equal values may be shown once. Records with an inconclusive call do not appear. Some structures have more than one record in an assay (separate samples or runs), and their calls can disagree. The source made the active and inactive calls. Unless noted, the call rests on the fitted dose curve.
On the % scale 0 is the no-effect control and ±100 the full control effect.

5-hydroxytryptamine receptor 2A (Homo sapiens), sequence (P28223 whole entry, looked up): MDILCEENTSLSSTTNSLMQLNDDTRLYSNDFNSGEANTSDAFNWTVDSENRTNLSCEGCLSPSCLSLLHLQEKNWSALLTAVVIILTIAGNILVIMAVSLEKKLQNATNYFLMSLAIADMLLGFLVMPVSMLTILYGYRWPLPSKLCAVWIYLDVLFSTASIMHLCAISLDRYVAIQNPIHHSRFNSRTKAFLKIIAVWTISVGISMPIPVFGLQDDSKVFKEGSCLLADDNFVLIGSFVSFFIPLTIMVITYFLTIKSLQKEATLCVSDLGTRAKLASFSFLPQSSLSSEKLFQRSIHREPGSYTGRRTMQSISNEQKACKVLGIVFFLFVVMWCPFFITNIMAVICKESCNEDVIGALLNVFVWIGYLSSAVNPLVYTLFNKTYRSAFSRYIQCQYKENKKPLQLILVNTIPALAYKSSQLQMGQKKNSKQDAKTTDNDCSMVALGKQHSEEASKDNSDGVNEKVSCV
Gonadotropin-releasing hormone receptor (Homo sapiens), sequence (P30968 whole entry, looked up): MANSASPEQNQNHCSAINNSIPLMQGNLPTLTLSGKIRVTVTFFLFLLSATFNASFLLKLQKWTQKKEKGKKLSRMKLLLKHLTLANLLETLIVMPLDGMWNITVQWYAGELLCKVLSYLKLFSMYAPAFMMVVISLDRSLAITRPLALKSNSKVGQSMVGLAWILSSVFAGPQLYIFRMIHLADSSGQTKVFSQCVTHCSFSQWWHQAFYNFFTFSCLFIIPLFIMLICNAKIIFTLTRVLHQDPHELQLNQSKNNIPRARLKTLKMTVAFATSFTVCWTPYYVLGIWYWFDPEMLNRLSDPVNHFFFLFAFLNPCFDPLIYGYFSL
Muscarinic acetylcholine receptor M1 (Homo sapiens), sequence (P11229 whole entry, looked up): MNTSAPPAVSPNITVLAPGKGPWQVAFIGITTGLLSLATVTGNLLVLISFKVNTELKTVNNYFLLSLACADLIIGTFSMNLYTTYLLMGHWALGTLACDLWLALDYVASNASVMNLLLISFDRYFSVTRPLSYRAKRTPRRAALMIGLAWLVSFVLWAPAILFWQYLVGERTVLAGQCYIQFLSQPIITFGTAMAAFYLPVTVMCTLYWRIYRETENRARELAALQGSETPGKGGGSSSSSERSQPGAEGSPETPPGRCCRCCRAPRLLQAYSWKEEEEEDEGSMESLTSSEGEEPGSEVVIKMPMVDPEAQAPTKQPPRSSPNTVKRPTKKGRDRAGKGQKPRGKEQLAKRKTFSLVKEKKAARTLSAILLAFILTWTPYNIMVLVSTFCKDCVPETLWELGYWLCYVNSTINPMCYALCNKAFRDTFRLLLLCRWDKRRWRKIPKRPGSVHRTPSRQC
D(2) dopamine receptor (Homo sapiens), sequence (P14416 whole entry, looked up): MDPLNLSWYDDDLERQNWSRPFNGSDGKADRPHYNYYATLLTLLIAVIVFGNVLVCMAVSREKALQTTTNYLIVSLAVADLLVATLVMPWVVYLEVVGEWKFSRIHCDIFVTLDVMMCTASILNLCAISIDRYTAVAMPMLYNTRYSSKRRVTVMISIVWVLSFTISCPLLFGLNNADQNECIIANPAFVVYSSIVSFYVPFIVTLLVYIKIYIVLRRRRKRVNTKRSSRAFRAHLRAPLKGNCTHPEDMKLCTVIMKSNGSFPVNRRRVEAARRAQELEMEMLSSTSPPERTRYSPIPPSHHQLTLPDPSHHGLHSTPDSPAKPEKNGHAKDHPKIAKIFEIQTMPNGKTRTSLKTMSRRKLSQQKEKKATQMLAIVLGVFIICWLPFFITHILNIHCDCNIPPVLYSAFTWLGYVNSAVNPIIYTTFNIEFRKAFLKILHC
Beta-2 adrenergic receptor (Homo sapiens), sequence (P07550 whole entry, looked up): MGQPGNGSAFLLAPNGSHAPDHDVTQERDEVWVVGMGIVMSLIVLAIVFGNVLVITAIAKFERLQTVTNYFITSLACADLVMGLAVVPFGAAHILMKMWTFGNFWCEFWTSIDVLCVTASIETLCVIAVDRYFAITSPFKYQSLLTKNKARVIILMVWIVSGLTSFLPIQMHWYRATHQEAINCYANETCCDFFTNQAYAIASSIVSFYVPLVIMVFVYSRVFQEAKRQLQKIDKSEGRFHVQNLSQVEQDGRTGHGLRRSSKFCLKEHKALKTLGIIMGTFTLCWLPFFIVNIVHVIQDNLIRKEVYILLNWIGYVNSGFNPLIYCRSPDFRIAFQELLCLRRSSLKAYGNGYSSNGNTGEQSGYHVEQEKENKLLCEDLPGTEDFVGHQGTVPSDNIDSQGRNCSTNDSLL
KiSS-1 receptor (Homo sapiens), sequence (Q969F8 whole entry, looked up): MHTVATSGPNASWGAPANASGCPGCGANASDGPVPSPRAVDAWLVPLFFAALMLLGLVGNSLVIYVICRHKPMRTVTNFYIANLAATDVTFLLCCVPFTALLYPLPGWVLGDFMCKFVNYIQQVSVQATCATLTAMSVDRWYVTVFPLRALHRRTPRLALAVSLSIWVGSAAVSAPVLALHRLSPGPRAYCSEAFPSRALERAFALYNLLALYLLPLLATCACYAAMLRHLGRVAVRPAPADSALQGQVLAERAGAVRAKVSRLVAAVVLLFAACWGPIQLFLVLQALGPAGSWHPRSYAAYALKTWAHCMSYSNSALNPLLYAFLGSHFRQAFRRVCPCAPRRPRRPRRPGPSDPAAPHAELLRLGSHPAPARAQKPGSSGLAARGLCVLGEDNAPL

As to `CC[C@H]1CN2CCc3cc(OC)c(OC)cc3[C@@H]2C[C@@H]1C[C@H]1NCCc2cc(OC)c(OC)cc21`, the Potency result in [1], in experiment [2], in experiment [3], in [4], in experiment [5] and in experiment [6] was “inactive” throughout. Further, the Potency entry in [7], in experiment [8], in experiment [9], in experiment [10], in experiment [11] and in [13] was “inactive” in each case. The Potency entry in [14] and in experiment [15] was “inactive” in each case. Besides, the Potency in [12] is 1.68 µM (active).

Take `CCn1cc(C(=O)O)c(=O)c2cc3c(cc21)OCO3`: in experiment [1], the activity, positive = activation is -1.35% [at 19 µM] (inactive). Moreover, the Potency result in experiment [2], in [3], in experiment [4], in experiment [5], in [6] and in experiment [7] was “inactive” in each case. In addition, the Potency entry in experiment [8], in experiment [9], in experiment [10], in experiment [16], in [17] and in [18] was “inactive” each time. Besides, the Potency entry in experiment [19], in experiment [13], in experiment [20], in experiment [14] and in [15] was “inactive” in each case. The activity change, negative = inhibition in [12] was -7.86% [at 18.9 µM] (inactive).

As to `CN(C)CCOC(c1ccc(Cl)cc1)c1ccccn1` (centres undefined), the Potency entry in experiment [1], in experiment [2], in [3], in experiment [4], in experiment [5] and in experiment [6] was “inactive” throughout. For the same molecule, the Potency result in [7], in experiment [8], in experiment [9], in experiment [10], in [16] and in experiment [17] was “inactive” throughout. Besides, the Potency result in experiment [19], in experiment [11], in experiment [12], in experiment [13], in experiment [20] and in experiment [14] was “inactive” each time. The Potency in [18] is 4.6 µM (active).

For `C=C(C)C(=O)OCCOP(=O)(O)O`, the Potency result in [1], in [2], in experiment [3], in experiment [4], in experiment [5] and in [6] was “inactive” throughout. The Potency result in [7], in experiment [8], in [9], in experiment [10], in experiment [17] and in experiment [19] was “inactive” throughout. In addition, the Potency result in experiment [11], in experiment [12], in experiment [13], in experiment [20], in experiment [14] and in experiment [15] was “inactive” in each case.

For `CCC(C)(C)C1CCC(=O)CC1`, the Potency result in experiment [1], in experiment [2], in experiment [3], in experiment [4], in experiment [5] and in experiment [6] was “inactive” each time. The Potency entry in experiment [7], in experiment [8], in [9], in [10], in experiment [16] and in [18] was “inactive” each time. Further, the Potency entry in experiment [19], in experiment [11], in experiment [12], in [13], in [20] and in [14] was “inactive” each time. The Potency entry in experiment [15] was “inactive”.

With `CCCCCC=O`, the Potency entry in experiment [1], in [2], in experiment [3], in experiment [4], in experiment [5] and in experiment [6] was “inactive” throughout. Moreover, the Potency result in experiment [8], in experiment [9], in experiment [10], in experiment [16], in [17] and in experiment [19] was “inactive” each time. The Potency result in experiment [12], in experiment [13], in experiment [20], in [14] and in experiment [15] was “inactive” throughout. Further, the Potency result in experiment [18] is “inactive and 11.9 nM (active)”.

Turning to `Cc1ccc2oc(=O)ccc2c1`, the Potency entry in [1], in [2], in experiment [3], in experiment [4], in experiment [7] and in experiment [8] was “inactive” in each case. In addition, the Potency entry in experiment [9], in experiment [16], in experiment [17], in [19], in experiment [11] and in experiment [12] was “inactive” in each case. Also, the Potency entry in experiment [13], in experiment [20], in experiment [14] and in [15] was “inactive” throughout.
